# Measurements: paper PMC4336329 (PLoS ONE, 2015)
# Hit rate of the full screen: of about 310,000 compounds, about 14,000 (4.5%) showed an effect of 50% or more. Effects have a minus sign here. Many of the other results were omitted from the sample, so strong results are more common in it than they were.
# Target: human ether-à-go-go-related gene (hERG) potassium channel (human, UniProt Q12809)
# Test: primary screen, population patch clamp on CHO cells stably expressing hERG; higher = less effect of the substance
# 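Further: peak tail current of the secondary pulse compared with the same well before compound.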
# Chain of human ether-à-go-go-related gene (hERG) potassium channel (Q12809 whole entry, looked up): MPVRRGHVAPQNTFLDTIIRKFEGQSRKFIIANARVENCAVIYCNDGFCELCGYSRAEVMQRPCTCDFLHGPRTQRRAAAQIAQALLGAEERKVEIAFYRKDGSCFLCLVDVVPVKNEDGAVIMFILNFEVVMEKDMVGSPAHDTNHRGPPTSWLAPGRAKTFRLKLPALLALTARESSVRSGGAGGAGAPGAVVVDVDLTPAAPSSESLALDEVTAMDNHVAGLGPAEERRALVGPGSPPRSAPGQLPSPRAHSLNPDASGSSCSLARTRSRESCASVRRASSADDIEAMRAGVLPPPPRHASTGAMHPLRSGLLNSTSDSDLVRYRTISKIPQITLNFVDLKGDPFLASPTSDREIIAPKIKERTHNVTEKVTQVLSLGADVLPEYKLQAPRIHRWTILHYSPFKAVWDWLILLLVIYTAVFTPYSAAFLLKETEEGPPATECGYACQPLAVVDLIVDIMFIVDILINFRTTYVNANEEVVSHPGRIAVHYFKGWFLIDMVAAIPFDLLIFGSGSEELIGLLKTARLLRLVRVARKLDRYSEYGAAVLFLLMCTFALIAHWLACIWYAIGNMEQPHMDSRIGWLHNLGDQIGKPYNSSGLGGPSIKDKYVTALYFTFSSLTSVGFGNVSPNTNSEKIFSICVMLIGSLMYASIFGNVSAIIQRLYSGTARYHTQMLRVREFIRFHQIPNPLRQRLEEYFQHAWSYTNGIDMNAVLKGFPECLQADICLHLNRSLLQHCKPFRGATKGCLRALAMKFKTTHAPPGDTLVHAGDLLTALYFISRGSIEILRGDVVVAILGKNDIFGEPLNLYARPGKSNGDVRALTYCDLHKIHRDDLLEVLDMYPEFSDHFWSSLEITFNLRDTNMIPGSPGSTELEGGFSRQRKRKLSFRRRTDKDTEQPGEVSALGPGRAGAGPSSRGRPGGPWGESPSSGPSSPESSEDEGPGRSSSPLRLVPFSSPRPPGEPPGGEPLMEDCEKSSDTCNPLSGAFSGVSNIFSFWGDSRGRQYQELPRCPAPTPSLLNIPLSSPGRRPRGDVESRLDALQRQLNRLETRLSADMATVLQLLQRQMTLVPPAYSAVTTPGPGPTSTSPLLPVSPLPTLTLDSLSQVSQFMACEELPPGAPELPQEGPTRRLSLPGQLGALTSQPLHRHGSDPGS
row,Structure (SMILES),"hERG current change (%, negative = inhibition) at 10uM [%]"
1,O=C(NCCc1cn2ccccc2n1)c1ccc(Br)o1,-28.9
2,COC(=O)c1ccc(CN2CCC(Oc3ccc(C(=O)N4CCCCC4)cc3)CC2)cc1,-51.7
3,COc1ccc(S(=O)(=O)N2CCCOC2CNC(=O)C(=O)NC2CCCC2)cc1 (stereo not shown),4.51
4,COc1cccc(C(=O)NC2CC3CCCC(C2)N3S(=O)(=O)c2ccccc2)c1 (stereo not shown),-75.8
5,COc1ccc(NC(=O)CSc2nnc(-c3cccnc3)n2C)cc1,8.3
6,CC(=O)N1c2c(cc(Br)cc2S(=O)(=O)NCC2COc3ccccc3O2)CC1C (stereo not shown),-44.5
7,Cc1ccc(Cl)cc1NC(=O)c1ccccc1OCC(=O)N1CCOCC1,-63.6
8,Oc1c(C(c2cccs2)N2CCN(c3cccc(Cl)c3)CC2)sc2ncnn12 (stereo not shown),-26.5
9,O=C(NC1CCCN(Cc2ccc(Cl)cc2)C1)c1ccnc(Cl)c1 (stereo not shown),-38.6
10,COc1ccc(CN2CCc3c([nH]c4ccccc34)C2)cc1Br,-45.9
11,CC(C)CCNC(=O)C1CCN(Cc2cccc(OCc3ccccc3)c2)CC1.O=C(O)C(=O)O,-50.8
12,Cc1ccccc1-n1nc(C)c2c(C(=O)NN)cc(-c3ccncc3)nc21,38.5
13,CCN1CCN(CCOCCOc2ccccc2-c2ccccc2)CC1.O=C(O)C(=O)O,-35.6
14,COc1cc(CNCCSc2nnnn2C)cc(Br)c1OCc1ccccc1.Cl,-56.3
15,O=C(Cc1ccc([N+](=O)[O-])cc1)N1CCCCCC1,-21.9
16,Cc1ccc(N2C(=O)C(CN(C)C)C2c2ccccc2)cc1 (stereo not shown),-33.1
17,CN(C)C(C)(C)C#CC(O)(c1ccccc1)c1ccccc1,-26.6
18,COc1cc([C@@H]2c3cc4c(cc3[C@@H](O)[C@H]3COC(=O)[C@H]23)OCO4)cc(OC)c1O[Si](C)(C)C(C)(C)C,17.8
19,O=c1oc2cc(OCc3c(F)c(F)c(F)c(F)c3F)ccc2cc1-c1ccccn1,14
20,Cc1cccc(NC(=O)c2cc3c(s2)-c2c(C)cccc2OC3)n1,29.2
21,Cc1onc(-c2c(Cl)cccc2Cl)c1C(=O)O/N=C(\C#N)c1c(Cl)cccc1Cl,9.4

row,Structure (SMILES),"hERG current change (%, negative = inhibition) at 10uM [%]"
1,CC1CCc2cc(F)ccc2N1C(=O)c1ccncc1 (stereo not shown),7.7
2,CC(C)[C@H](NC(=O)c1ccco1)C(=O)N(C)Cc1c(F)cccc1Cl,-32.3
3,Cl.NCCNc1ccc([N+](=O)[O-])cc1,-6.16
4,O=C(c1ccc(N2CCN(C(=O)c3ccc(F)c(F)c3)CC2)cc1)c1cccc(F)c1,-16.7
5,CS(=O)(=O)O.NC(=Nc1ccccc1)NC(=O)c1nc(Cl)c(N)nc1N,-50
6,COc1ccc([C@H]2CC(=O)C=C(c3cccc(CO)c3)C2)cc1,-59.3
7,Cc1cc(N2CCN(c3nnnn3-c3ccccc3)CC2)n2ncnc2n1,-60.2
8,Cl.O=C(CCCN1CCc2[nH]c3ccc(F)cc3c2C1)c1ccc(F)cc1,-70.4
9,CC1CCc2sc(C(=O)NC3CCCCC3)cc2C1 (stereo not shown),-5.4
10,COc1cc(OC)cc(C(=O)N2CCN(C3CCCCC3)CC2)c1.O=C(O)C(=O)O,-23.4
11,CN(Cc1cccs1)C(=O)c1cccc(S(=O)(=O)N2CCCCCC2)c1,-59.9
12,CCCC[C@@H](CNC)NC[C@H](Cc1ccc(O)cc1)NCCc1ccc(OCC)cc1,-53.7
13,Cc1ccc(-c2cc3nc(-c4ccc(Br)cc4)cc(N)n3n2)cc1,-8.51
14,O=C(O)C(=O)O.c1ccc(-c2ccccc2OCCCN2CCOCC2)cc1,-37.1
15,Cc1ccc(-c2csc3nc(SCC(=O)N(C)C)n(Cc4ccccc4)c(=O)c23)cc1,-26
16,CC(C)NS(=O)(=O)c1ccc(NCCCn2ccnc2)c([N+](=O)[O-])c1,-1.68
17,CC(C)NC(=O)c1sc2nc3c(c(-c4cccs4)c2c1N)CN(C)CC3,-25.8
18,CCOc1ccc(Br)cc1S(=O)(=O)Nc1cccc(S(=O)(=O)N(CC)CC)c1,-4.53
19,CC(C)(CC(=O)O)CC(=O)N1CCN(c2nc3ccc(Cl)cc3s2)CC1,14.2
20,Nc1ccc(-n2cnc3cc([N+](=O)[O-])ccc32)cc1,1.35
21,N#Cc1cc2ccccc2nc1SCC(=O)NC1CC1,4.58

row,Structure (SMILES),"hERG current change (%, negative = inhibition) at 10uM [%]"
1,CC(=O)c1ccc(N2CCN(C(=O)CCc3ccccc3)CC2)cc1,-54.1
2,O=C(c1ccco1)N1CCN(Cc2nc3ccc([N+](=O)[O-])cc3c(=O)n2-c2ccccc2F)CC1,-68.3
3,O=C(O)C(=O)O.c1ccc(OCCCN2CCCC2)cc1,-7.18
4,COc1ccccc1OCC(=O)Nc1cccc(-c2nc3ccccc3o2)c1,0.23
5,O=C(c1ccc(CN2CCOCC2)cc1)N1CCN(Cc2ccccc2)CC1,15.4
6,COCCN(CCOC)c1nc(-c2ccccc2)nc2ccccc12,-68.2
7,COc1ccc2nc(NC(=O)CSc3nnc(C)n3N)sc2c1,0.177
8,Cc1ccc(S(=O)(=O)NCC(c2ccccc2)N2CCN(CCC#N)CC2)cc1 (stereo not shown),-21.5
9,Cc1ccc(N2C(=O)C3C4CC(=O)C(c5ccccc54)C3C2=O)cc1 (stereo not shown),2.69
10,CC(=O)Nc1ccc(SCC(=O)Nc2oc(C)c3c(C)n[nH]c(=O)c23)cc1,8.72
11,COCCNC(=O)CCc1c(C)nc2c(c(C)nn2-c2ccc(C)cc2)c1C,-17.6
12,FC(F)(F)c1cccc(Nc2cc(-c3ccccc3)nc3ncnn23)c1,13.5
13,O=C(CN1CCCCC1)N1CCCc2ccccc21.O=C(O)C(=O)O,2.82
14,S=C(Nc1ccc(Cl)cc1)NC1CC2CCC(C1)N2Cc1ccccc1 (stereo not shown),-66.1
15,O=C(Nc1oc2ccccc2c(=O)c1-c1ccc(Cl)cc1)c1ccco1,-20.4
16,Cc1ccccc1NC(=S)N(CCCN1CCOCC1)Cc1cccs1,-39.9
17,Clc1ccc(N=C2SCC3CCCCN23)cc1 (stereo not shown),-18.3
18,O=C(Nc1cccc(C(=O)O)c1)/C(=C/c1ccc([N+](=O)[O-])cc1)NC(=O)c1ccccc1,-5.36
19,O=[N+]([O-])c1cccc(S(=O)(=O)Nc2ccc(Cc3ccncc3)cc2)c1,-72.2
20,CC(C)(C)C(=O)Oc1cccc(Nc2ncnc3ccccc23)c1,9.76
21,Cc1cc(N/N=C/c2ccco2)c2ccccc2n1,16.6

row,Structure (SMILES),"hERG current change (%, negative = inhibition) at 10uM [%]"
1,O=C(NCCC(=O)N(CCc1ccccc1)Cc1ccccc1)c1ccc(Br)cc1,-44.9
2,CCOc1ccc(N(CC(=O)Nc2nccs2)S(=O)(=O)c2c(C)noc2C)cc1,-5.98
3,O=C(CSc1nnc(C2CC2)n1CC1CCCO1)Nc1cccc(Cl)c1 (stereo not shown),-56.1
4,Cc1cccc(NC(=O)N2CCN(Cc3ccccc3)CC2)c1,8.14
5,Cc1ccc(-n2c(SCCN)nnc2-c2cccc(C)c2)cc1.O=C(O)C(=O)O,-38
6,O=C(NCCc1cnccn1)C1CCC(=O)N(Cc2ccc(Cl)cc2)C1 (stereo not shown),2.46
7,O=C(Nc1ccc(Cl)cn1)C1CCN(c2ncnc3c2nc2n3CCCCC2)CC1,-38.8
8,Cc1ccccc1NC(=O)NCCCN1CCN(C)CC1,28.1
9,O=C(NCc1cccs1)c1ccccc1[N+](=O)[O-],-11.4
10,O=C(Nc1ccccc1C(=O)NCCCN1CCOCC1)c1ccc(Cl)cc1,-15.5
11,C=CC(=O)N=c1sc2ccccc2n1-c1ccccc1,-6.08
12,O=C(NCc1ccco1)C1CC(=O)N(c2ccc(Cl)cc2)C1 (stereo not shown),-6.16
13,Cc1ccccc1C(=O)Oc1cccc(Nc2ncnc3ccccc23)c1,-3.38
14,CCCCCC(O)CCC(=O)NNC1=CC(=O)CC(C)(C)C1 (stereo not shown),13.9
15,Cc1ccc(C(=O)N2CCc3ccccc32)cc1,-7.42
16,N#Cc1ncccc1CCc1cccc(Cl)c1,-11.1
17,O=C1CCC(=O)N1CCC(c1ccc(F)cc1)c1ccco1 (stereo not shown),4.27
18,O=C(C1CCCCC1)N1CCCC(c2nc3c(nnn3Cc3ccccc3)c(=O)[nH]2)C1 (stereo not shown),-8.73
19,CCOC(=O)N1CCN(c2cc3nccnc3cc2F)CC1,-12.5
